Shown is part of a subset that was picked to be rich in hits.
miR122 inh = raises miR-122 sensor activity in Huh7 cells. Huh7 psiCHECK-miR122 Renilla luciferase sensor, 48 h. activation, % at 12.5 µM. hit rate 0.14% among 340,000;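 active = mean activation of 30% or more, with every replicate also reaching 30%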;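 note: higher luciferase signal means stronger suppression of miR-122 activity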
Large screens that a line does not name were inactive.

C[C@H](CO)N1C[C@H](C)[C@H](CN(C)C(=O)C2CC2)Oc2ncc(-c3cccnc3)cc2C1=O	none
C[C@@H]1CN([C@H](C)CO)S(=O)(=O)c2ccc(-c3ccccc3)cc2O[C@@H]1CN(C)C(=O)c1ccc2c(c1)OCO2	miR122 inh 36
C[C@H](CO)N1C[C@H](C)[C@@H](CN(C)C(=O)c2cccnc2)Oc2ncc(-c3ccc(C(=O)N(C)C)cc3)cc2C1=O	none
CC(=O)N(C)C[C@@H]1Oc2cc(C#C[C@@H](C)O)ccc2S(=O)(=O)N([C@H](C)CO)C[C@H]1C	none
O=C(Nc1ccccc1F)N1C[C@@H]2[C@H](c3ccccc31)[C@@H](CO)N2C(=O)C1CCCC1	none
C[C@@H]1CN([C@@H](C)CO)C(=O)c2cc(-c3cccc(F)c3)cnc2O[C@H]1CN(C)C(=O)Nc1ccccc1F	none
C[C@H](CO)N1C[C@H](C)[C@@H](CN(C)C(=O)c2ccccc2)Oc2cc(-c3cccc(C#N)c3)ccc2S1(=O)=O	none
CCn1nc(C)cc1-c1nnc(Sc2ncc([N+](=O)[O-])s2)n1C	miR122 inh 44.9
C[C@@H]1CN([C@@H](C)CO)S(=O)(=O)c2ccc(Br)cc2O[C@H]1CN(C)S(C)(=O)=O	none
CC(C)C#Cc1cnc2c(c1)C(=O)N([C@H](C)CO)C[C@@H](C)[C@@H](CN(C)Cc1ccccn1)O2	none
C[C@H]1CN([C@@H](C)CO)C(=O)c2cc(C3=CCCCC3)cnc2O[C@H]1CN(C)C(=O)c1ccc(F)cc1	none
COc1ccc(C#Cc2ccc([C@@H]3[C@H](CO)N4CCCCN(C(=O)Nc5ccccc5)C[C@@H]34)cc2)cc1	miR122 inh 36
C[C@H]1CN([C@@H](C)CO)S(=O)(=O)c2ccc(C#CC3CC3)cc2O[C@@H]1CN(C)C(=O)C1CC1	none
COCC#Cc1cnc2c(c1)C(=O)N([C@H](C)CO)C[C@@H](C)[C@@H](CN(C)C(=O)Cc1ccccc1)O2	none
COC(=O)C[C@@H]1CC[C@@H]2[C@@H](COc3ccc(NS(=O)(=O)c4ccccc4F)cc3C(=O)N2C)O1	miR122 inh 42
CN1C(=O)c2cc(NC(=O)Cc3ccccc3)ccc2OC[C@@H]2O[C@@H](CC(=O)NCC3CC3)CC[C@@H]21	none
Cc1ccc(S(=O)(=O)N(C)C[C@@H]2Oc3cc(-c4cccc(F)c4)ccc3S(=O)(=O)N([C@H](C)CO)C[C@@H]2C)cc1	none
Cc1ccc(-c2ccc3c(c2)O[C@H](CN(C)Cc2cccc(C(=O)O)c2)[C@H](C)CN([C@H](C)CO)S3(=O)=O)cc1	none
COc1ccc(NC(=O)CN(C)C(=O)/C=C/c2ccc(OCc3ccccc3)cc2)cc1	miR122 inh 43
Cc1ccc(S(=O)(=O)Nc2cccc3cccnc23)c([N+](=O)[O-])c1	none
COc1cccc(C#Cc2ccc3c(c2)O[C@@H](CN(C)C(=O)c2ccccn2)[C@@H](C)CN([C@@H](C)CO)S3(=O)=O)c1	none
C[C@H]1CN([C@@H](C)CO)C(=O)c2cc(C#Cc3cccnc3)cnc2O[C@@H]1CN(C)S(C)(=O)=O	none
CCCN(C)C[C@@H]1Oc2cc(C#CC(C)C)ccc2S(=O)(=O)N([C@@H](C)CO)C[C@@H]1C	none
C[C@H]1CN([C@@H](C)CO)C(=O)c2cc(C#CC3(O)CCCC3)cnc2O[C@H]1CN(C)S(C)(=O)=O	none
C[C@@H]1CN([C@H](C)CO)S(=O)(=O)c2ccc(C#C[C@@H](C)O)cc2O[C@H]1CN(C)Cc1cccnc1	none
C[C@H]1CN([C@@H](C)CO)S(=O)(=O)c2ccc(C#Cc3ccccc3)cc2O[C@@H]1CN(C)C(=O)Nc1ccccc1	none
COc1cccc(C#Cc2ccc3c(c2)O[C@H](CN(C)C(=O)c2ccccn2)[C@H](C)CN([C@H](C)CO)S3(=O)=O)c1	none
CCC(=O)N(C)C[C@@H]1Oc2cc(-c3cccnc3)ccc2S(=O)(=O)N([C@H](C)CO)C[C@H]1C	none
CC(C)CC#Cc1cnc2c(c1)C(=O)N([C@H](C)CO)C[C@H](C)[C@@H](CN(C)S(=O)(=O)c1ccccc1)O2	none
CCN1CCN(Cc2ccc(NC(=O)c3cc(NC(=O)c4cc5cccc(OC)c5o4)cc(OC)c3)cc2C(F)(F)F)CC1	miR122 inh 31
COc1ccccc1C#Cc1ccc2c(c1)O[C@H](CN(C)Cc1ccncc1)[C@@H](C)CN([C@@H](C)CO)S2(=O)=O	none
CN1C(=O)c2cc(NC(=O)c3cccc(F)c3)ccc2OC[C@@H]2O[C@@H](CC(=O)O)CC[C@@H]21	miR122 inh 86.7
CCC(=O)Nc1ccc2c(c1)C(=O)N(C)C[C@H](OC)[C@@H](C)CN(C(C)=O)[C@H](C)CO2	none
COc1cccc(NC(=O)N(C)C[C@@H]2Oc3ncc(C#Cc4cccnc4)cc3C(=O)N([C@@H](C)CO)C[C@@H]2C)c1	none
C[C@@H]1CN([C@H](C)CO)C(=O)c2cc(/C=C/c3ccccc3)cnc2O[C@@H]1CN(C)S(=O)(=O)c1ccc(F)cc1	none
CCC(=O)Nc1ccc2c(c1)OC[C@@H](C)N(C(=O)CN1CCOCC1)C[C@H](C)[C@H](OC)CN(C)C2=O	none
